Results from publication PMC12136788.
Positions count from the first letter of the chain named. In all, about 24,000 sequences were measured (“enrichment r”: median about 0.99, highest 2% from about 3.7 on). The sample as a whole holds a higher share of the highest values than the screen did.

T1: UNK ZnF1-3 (human, UniProt Q9C0B0 31-174)
T1 sequence: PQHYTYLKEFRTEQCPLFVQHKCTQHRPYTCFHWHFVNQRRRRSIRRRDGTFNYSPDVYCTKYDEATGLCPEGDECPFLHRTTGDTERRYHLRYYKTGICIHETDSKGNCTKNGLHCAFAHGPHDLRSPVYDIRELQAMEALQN

B1: chr14:23562722:23562723:-_ENSG00000100813_ENST00000605057|hu_mus|FALSE|FALSE (ssRNA)
RNA: GGGAGUUCUACAGUCCGACGAUCUGGCUCAUUUCCUCCCCGAUCUGUGAAUUUGGCUGGAAUGCAGCAUGGGGUGUUGAGUGUUUUUGUAAAUUUUCUAGCAUUAGAGCCCCUUUGAGCCGCUUGACCAGGGCACUCUUCUGCCAACAGAGGAUUGAGCAUCA
B2: 107524198_107526941_663_CDS_ENSMUSG00000028613_ENSMUST00000106731|mouse|control|control (ssRNA)
RNA: GGGAGUUCUACAGUCCGACGAUCGGGAUGAGGCGCGAGUAGUCCCGCUUCACCAGGUCUAUCCUCCGCACCUCGUGUCGGUUCGUGAAGAUCAGAGAUGGGCUCUUGCCGGCUACAGCUUUGCAGUUCUUGGUCAGUGUAUCCCAACAGAGGAUUGAGCAUCA
B3: chr11:72497679:72497680:+_ENSMUSG00000020794_ENSMUST00000021148|mus_mus|motif|central (ssRNA)
RNA: GGGAGUUCUACAGUCCGACGAUCUAUUGCUACAUCCAAUCCAAGAGAUGGGUGAAUCAUAGUACAAAAAGGACAAAGCACCGGGUGAUGACCCCUCCUCUGAAGUCAUCGUGAAAAACUCAAGUAAUUUACUAGUAUUUCAGUCAACAGAGGAUUGAGCAUCA
B4: chr10:35314101:35314102:-_ENSG00000108094_ENST00000537177|hu_mus|motif|central (ssRNA)
RNA: GGGAGUUCUACAGUCCGACGAUCUUCACCUGUACAGAGAUAAUGCAACCAUGUCAGCUUCCGUCCACUGAAAUGCUGGCGGUAAAACAAUUCAAACAUCUGUACACUUUUCUCUAGCUCUUGGGGAAUUGCAAAUGUAGAUGACAACAGAGGAUUGAGCAUCA
B5: chr9:88635815:88635816:+_ENSG00000135040_ENST00000361671|hu_hu|FALSE|FALSE (ssRNA)
RNA: GGGAGUUCUACAGUCCGACGAUCUCCUCCUGCCAAUAACUUCAUAACCACAAAGUUGGGUUUGGCAACCUUUAAAAUUCUAUUAACCUCAUGGUCCGGGUUAGGAAUAUUUUCCAAUAUCAUUUUUGCCUGUUGAAAGUGCUUCAACAGAGGAUUGAGCAUCA
B6: chr5:180275300:180275301:-_ENSG00000196670_ENST00000512132|hu_hu|FALSE|FALSE (ssRNA)
RNA: GGGAGUUCUACAGUCCGACGAUCUCAUCAUCACUGCCCCCUCCCAAACCAAUUACAUCAAGUUUAUACUUAAAGACCACUAAUAUUAAAUAAAUUUAUAUUCCCUGAAACCUAUCCUCCCUGAAUUUGCCUGUUGGAGGCCCUCAACAGAGGAUUGAGCAUCA
B7: chr18:43482294:43482295:-_ENSMUSG00000024501_ENSMUST00000121805|mus_mus|FALSE|FALSE (ssRNA)
RNA: GGGAGUUCUACAGUCCGACGAUCUGACAGAGUUUUGCCUAGCAUUUGAGAGGCCCUGGACUCAAUUGUCCAGCUCUACAAAAUGAAAUAAACAGAAAUUCCCCACCUCAAAAAAAAAAAACAACAACAACAACAACAAAAAACCAACAGAGGAUUGAGCAUCA
B8: chr10:22825647:22825648:-_ENSG00000150867_ENST00000376573|hu_hu|FALSE|FALSE (ssRNA)
RNA: GGGAGUUCUACAGUCCGACGAUCUCAUCAUUAUUAUCUUCAUUAUUCUGAAUACUGUCUCACAUCUUUCAACUCCAAAAAAAAAAAAAAAAAAAAAAAACUGAUCCACAGUUUGUUGUGUGAUGCCAACACGGUGCCUGACAUCAACAGAGGAUUGAGCAUCA
B9: chr19:60013232:60013233:-_ENSMUSG00000040022_ENSMUST00000171986|mus_hu|FALSE|FALSE (ssRNA)
RNA: GGGAGUUCUACAGUCCGACGAUCCUUAUCUUUUAACUUUGCAAAAGGAGAUCUGGUUUUGUCCUUCAUUGAUAAGUCAAACAUACUUGCGGUCAUAUUGUUCCUCAUAAACUGAAUAUUGACCUUUAUCUCACCCCUGUUUUUCAACAGAGGAUUGAGCAUCA
B10: chr2:203071915:203071916:-_ENSG00000116030_ENST00000392246|hu_hu|motif|central (ssRNA)
RNA: GGGAGUUCUACAGUCCGACGAUCCAAAGAGAUGGGGUGCCAGUUUUCAAUUCCGUUUUGAACACCACAUUACAAAAGAACGGUUUUUAAAAAUAAAAAAGGAUUGAGGGAAAAGAAAAAAAAUAAAAAGAAUAUCUAAACUGUCAACAGAGGAUUGAGCAUCA
B11: chrX:153994619:153994620:+_ENSG00000130826_ENST00000369550|hu_mus|FALSE|FALSE (ssRNA)
RNA: GGGAGUUCUACAGUCCGACGAUCUCCAACAUACUCUUUGCCUGCACUCUGUUGUGAUUUCACCAAACGAGUGGCUCGUUCAAUGCACACAAUUAAACAACCAGUCACUUUGGGAUCUAGUGUGCCACUGUGGCCAGUCUUCUCCAACAGAGGAUUGAGCAUCA
B12: chr7:17500836:17500837:-_ENSMUSG00000019370_ENSMUST00000019514|mus_mus|FALSE|FALSE (ssRNA)
RNA: GGGAGUUCUACAGUCCGACGAUCUGAACUGAACACAAUAUUGCCCGGUUUGUUUGUUUGUUUAAAAAAAAAAAAAAAAAAGGAAAAACAAAAAACCAAAAUAAAACCCCGAAACAUUCCGCAAAGUCCACAGCCUCACGCCUACAACAGAGGAUUGAGCAUCA
B13: chr2:203071915:203071916:-_ENSG00000116030_ENST00000392246|hu_hu|FALSE|FALSE (ssRNA)
RNA: B10 RNA with G81U, G82A
B14: chr2:203071830:203071831:-_ENSG00000116030_ENST00000392246|hu_hu|FALSE|FALSE (ssRNA)
RNA: GGGAGUUCUACAGUCCGACGAUCAGGGGACUGAGGCUUGAUCACCAAAAAUCAGCACAAUGAAAACAAACAAUAAUGAAUAAUGAGCACUAGAAUUCAAAUUACCAGAUGUUUCAAAGAGAUGGGGUGCCAGUUUUCAAUUCCCAACAGAGGAUUGAGCAUCA

Target: T1, UNK ZnF1-3
Assay: nsRBNS (natural sequence RNA bind-n-seq); RBNS binding buffer (assumed for nsRBNS): 25 mM Tris pH 7.5, 150 mM KCl, 3 mM MgCl2, 0.01% Triton X-100, 500 ug/ml BSA, 20 U/ml SUPERase-In, 4 C; UNK is unkempt and MSI1 is Musashi-1; names of the RNAs are library labels; protein concentration not given here; high values mean tight binding

Binder | binding signal
B1 | 0.906 enrichment R
B2 | 0.464 enrichment R
B3 | 0.978 enrichment R
B4 | 0.886 enrichment R
B5 | 1.04 enrichment R
B6 | 3.55 enrichment R
B7 | 3.06 enrichment R
B8 | 5.07 enrichment R
B9 | 0.548 enrichment R
B10 | 20.1 enrichment R
B11 | 0.751 enrichment R
B12 | 6.58 enrichment R
B13 | 32.1 enrichment R
B14 | 3.55 enrichment R
